In ChEMBL document CHEMBL1201862, “PubChem BioAssay data set” (2004) one finds Potency data, which are given here for 68 compounds.

Out of some 400,000 compounds screened, about 2,100 (0.53%) were called active. Not shown: some 14% with an inconclusive outcome. The sample holds actives, similar compounds and a random draw of the others, so the mix is not that of the screen. No rule for the calls is given here.

Chain of Ataxin-2 (Homo sapiens) (Q99700 whole entry): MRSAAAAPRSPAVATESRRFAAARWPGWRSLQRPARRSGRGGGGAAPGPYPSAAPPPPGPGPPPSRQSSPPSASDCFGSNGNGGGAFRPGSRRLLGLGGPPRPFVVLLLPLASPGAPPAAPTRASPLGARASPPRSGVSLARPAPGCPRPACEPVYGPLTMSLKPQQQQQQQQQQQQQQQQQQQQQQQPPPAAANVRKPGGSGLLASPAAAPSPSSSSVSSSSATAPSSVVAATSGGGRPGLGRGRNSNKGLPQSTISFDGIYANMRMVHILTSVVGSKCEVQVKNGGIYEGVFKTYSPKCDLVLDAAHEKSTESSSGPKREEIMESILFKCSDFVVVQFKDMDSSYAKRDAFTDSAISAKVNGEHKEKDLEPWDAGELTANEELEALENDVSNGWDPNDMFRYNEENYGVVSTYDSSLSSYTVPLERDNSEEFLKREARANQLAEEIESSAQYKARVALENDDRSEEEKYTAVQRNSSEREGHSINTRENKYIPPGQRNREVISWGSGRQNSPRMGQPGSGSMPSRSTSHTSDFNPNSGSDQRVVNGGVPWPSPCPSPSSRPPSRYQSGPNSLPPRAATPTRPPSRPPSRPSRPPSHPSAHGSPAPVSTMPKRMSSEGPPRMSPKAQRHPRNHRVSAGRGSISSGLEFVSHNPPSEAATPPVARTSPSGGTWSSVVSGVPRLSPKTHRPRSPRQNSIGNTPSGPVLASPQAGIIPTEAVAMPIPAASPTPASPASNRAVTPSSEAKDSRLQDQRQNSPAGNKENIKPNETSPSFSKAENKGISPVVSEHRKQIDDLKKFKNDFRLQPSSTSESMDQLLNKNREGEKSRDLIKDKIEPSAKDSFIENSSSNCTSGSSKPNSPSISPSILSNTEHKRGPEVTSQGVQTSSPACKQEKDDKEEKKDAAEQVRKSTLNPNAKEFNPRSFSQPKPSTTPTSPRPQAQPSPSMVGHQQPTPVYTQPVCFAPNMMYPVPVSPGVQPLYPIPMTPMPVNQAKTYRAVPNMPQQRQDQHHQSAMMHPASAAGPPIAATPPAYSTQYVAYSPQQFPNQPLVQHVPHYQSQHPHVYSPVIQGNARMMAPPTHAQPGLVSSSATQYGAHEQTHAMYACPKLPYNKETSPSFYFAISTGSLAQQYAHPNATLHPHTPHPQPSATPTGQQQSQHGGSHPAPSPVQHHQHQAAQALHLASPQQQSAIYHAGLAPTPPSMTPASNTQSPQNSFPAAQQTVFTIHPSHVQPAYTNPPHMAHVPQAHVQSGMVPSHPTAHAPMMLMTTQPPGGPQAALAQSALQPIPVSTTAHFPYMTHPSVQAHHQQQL

The experiment has as its target Ataxin-2 (Homo sapiens) (UniProt Q99700). Put plainly: qHTS for Inhibitors of ATXN expression. In kind it is functional. For orientation: Quantitative high-throughput screening tests each substance at several concentrations.
In the case of `O=C(NCC1Cc2cccc(-c3cccnc3)c2O1)c1ccc2cc[nH]c2c1` (stereo not drawn), the Potency entry was “inactive”.

Consider `O=c1oc2cc(O)ccc2cc1-c1ccc(F)cc1`, for which the Potency entry is “inactive”.

Consider `Cc1cccc2nc(CSc3nc4nncc-4c(O)n3-c3cccc(Cl)c3)cc(=O)n12`, for which the Potency is 35.5 µM (active).

Take `CN1C(=O)/C(=N\CCc2ccccc2)c2c3ccccc3c(O)c3cccc1c23`: the Potency result was “inactive”.

As for `COc1cc(/C=C2\SC(c3ccccc3)=NC2=O)cc(Cl)c1O`, the Potency entry was “inactive”.

Consider `COc1ccc(-c2nc3ccc(C)cn3c2Cc2cccc(F)c2)cc1OC`, for which the Potency was 39.8 µM (active).

With `COc1ccccc1CNC(=O)C(C)Sc1ccc(C)cc1` (stereo not drawn), the Potency entry was “inactive”.

Regarding `Cc1ccnc(NC(=O)c2ccccc2NC(=O)c2ccc(Cl)cc2Cl)c1`, the Potency result is “inactive”.

As to `O=c1c2ccccc2nc2ccccn12`, the Potency entry is “inactive”.

For `CC(C)(C)C(=O)Nc1ccc(C(=O)Nc2cccc(Oc3ccc(C(=O)O)c(C(=O)O)c3)c2)cc1`, the Potency result was “inactive”.

Regarding `Cc1ccc(C(=O)OCC(=O)NCCc2ccc(F)cc2)cc1S(=O)(=O)N1CCOCC1`, the Potency result is “inactive”.

As for `N#CC(C(=O)NCc1ccccc1)c1nc2ccccc2nc1N1CCCC1` (stereo not drawn), the Potency entry is “inactive”.

As to `Cc1ccc(C2C=C(c3ccccc3)Nc3ncnn32)cc1` (stereo not drawn), the Potency entry was “inactive”.

Regarding `CCC1CCCCN1c1nc2c(C=O)c(C)nn2c2ccccc12` (stereo not drawn), the Potency result was “inactive”.

For `Cc1ccc(/C=C2\CCC3=C2OC(N)=C(C#N)C3c2ccc(C)cc2)cc1` (stereo not drawn), the Potency result is “inactive”.

`CCCc1nn(C)c(C(=O)Nc2cccc(CC)c2)c1Cl`: the Potency result is “inactive”.

For the compound `COc1ccc(-c2noc(CSc3nnc(Cc4ccccc4)n3-c3ccc(F)cc3)n2)cc1`, the Potency is 39.8 µM (active).

For `CC1(C)Cc2nc(Cl)c(C(N)=O)cc2CO1`, the Potency result is “inactive”.

With `O=C(CCl)/N=c1\sccn1Cc1ccccc1Cl`, the Potency was 31.6 µM (active).

With `O=C(CCCCCn1c(=S)[nH]c2ccc(N3CCOCC3)cc2c1=O)NCc1ccccc1`, the Potency entry is “inactive”.

In the case of `CCOC(=O)C1CCCN(Cc2ccc(OCc3ccccc3)c(OC)c2)C1` (stereo not drawn), the Potency result was “inactive”.

`O=C(C[C@H]1C[C@H](C(=O)N2CCOCC2)[C@@]2(CCC3CCCC3)c3[nH]c4cc(-c5ccco5)ccc4c3CCN2C1=O)NCCc1ccccn1`: the Potency is 35.5 µM (active).

As for `O=S(=O)(CCc1ccncc1)Cc1ccc2c3c(cccc13)CC2`, the Potency entry is “inactive”.

`Cc1cc(C)n(-c2cc(C(C)(C)C)nc3c(-c4ccccc4)cnn23)n1`: the Potency result is “inactive”.

As for `O=C(NNc1c2ccccc2nc2ccccc12)c1ccccc1O`, the Potency is 35.5 µM (active).

`Cc1n[nH]c(C)c1S(=O)(=O)N(CC(=O)NC(C)c1ccccc1)c1ccc(C(C)C)cc1` (stereo not drawn): the Potency is 35.5 µM (active).

Turning to `COc1ccc(OC)c(Nc2nc(-c3ccncc3)nc3ccccc23)c1`, the Potency result was “inactive”.

For the compound `N#Cc1ccccc1S(=O)(=O)N1CCN(C(=O)CCC2CCCC2)CC1`, the Potency entry is “inactive”.

On to `Cc1cccc(C2C=C(c3ccc(C)c(C)c3)Nc3nnnn32)c1` (stereo not drawn), for which the Potency result was “inactive”.

`COc1ccc(/C=c2\s/c(=C/C(=O)c3ccc(C)cc3)[nH]c2=O)cc1OC`: the Potency entry is “inactive”.

Take `CCOC(=O)[C@]12Cc3c(cc(OC)c(OC)c3OC)[C@H]1N(CCC(=O)OC)C(=O)c1cc(OC)ccc12`: the Potency was 22.4 µM (active).

Take `NC(Cc1ccc(Cl)cc1)c1csc(Nc2ccc(C(=O)c3ccccc3)cc2)n1` (stereo not drawn): the Potency is 39.8 µM (active).

Regarding `COc1cc(/C=C2\SC(=S)N(C(C(=O)O)c3ccccc3)C2=O)ccc1O` (stereo not drawn), the Potency was 17.8 µM (active).

With `COc1cc(/C=N/NC(=O)c2ccccn2)cc2c1OCO2`, the Potency entry is “inactive”.

Take `C=C(C)COc1ccc(-c2ncncc2-c2ccc(Br)cc2)c(O)c1`: the Potency entry is “inactive”.

As for `CC(=O)c1ccc2noc(-c3ccc(C)cc3)c2c1`, the Potency entry is “inactive”.

Consider `O=C(COC(=O)c1cncc(Br)c1)NCc1cccs1`, for which the Potency result was “inactive”.

As to `CCN(CC)CCCNc1cc(C(F)(F)F)c(C#N)c2nc3ccccc3n12`, the Potency result was “inactive”.

As for `COc1ccc(OCc2nc3ccccc3n2C(C)C)cc1`, the Potency entry was “inactive”.

For the compound `CCOC(=O)c1c(C)n(O)c2ccc(Cl)cc2c1=O`, the Potency entry is “inactive”.

Consider `CC(C)CC(COCc1cccc(Cl)c1)N1CCN(C(=O)c2ccc(C(F)(F)F)cc2)CCC1=O` (stereo not drawn), for which the Potency was 39.8 µM (active).

Consider `CCOC(=O)N1CCN(C(=O)c2cc3cc(C)ccc3[nH]2)CC1`, for which the Potency result was “inactive”.

Consider `CCCn1c(O)nnc1SCC(=O)N(C1CCCCC1)C1CCS(=O)(=O)C1` (stereo not drawn), for which the Potency entry was “inactive”.

Regarding `CC(CN1CCCCC1)OC(=O)c1ccco1` (stereo not drawn), the Potency entry is “inactive”.

For `O=C1C=CC(=O)N1CCNc1ncc(C(F)(F)F)cc1Cl`, the Potency is 35.5 µM (active).

For the compound `O=C(CCl)c1ccc(Cc2ncc(C(F)(F)F)cc2Cl)s1`, the Potency is 39.8 µM (active).

On to `Cc1c(O)ccc2c(CN3CCN(Cc4ccccc4)CC3)cc(=O)oc12`, for which the Potency result is “inactive”.

In the case of `Cc1nc2ccc(Cl)cn2c1[N+](=O)[O-]`, the Potency entry is “inactive”.

Regarding `CCCN(CC(=O)Nc1ccc(F)c(F)c1F)C(=O)Cc1ccc(OC)c(S(=O)(=O)N2CCOCC2)c1`, the Potency result is “inactive”.

On to `COc1cccc2oc3cc(C#CC4(O)CCCCC4)ccc3c(=O)c12`, for which the Potency was 22.4 µM (active).

Consider `O=C(CCl)N(c1ccccc1)C1CCS(=O)(=O)C1` (stereo not drawn), for which the Potency is 17.8 µM (active).

Take `CCc1cnc(Nc2nc(C(N)Cc3ccc(Cl)cc3)cs2)nc1` (stereo not drawn): the Potency was 35.5 µM (active).

`Brc1ccc(C2CC(c3ccccc3)=Nc3ccccc3N2)cc1` (stereo not drawn): the Potency entry is “inactive”.

For the compound `CN1C2=CC=CC=CC2=[N+](C)C12C=CC(=[N+]([O-])[O-])C=C2[N+](=O)[O-]` (stereo not drawn), the Potency is 20 µM (active).

With `Cc1ccc(S(=O)(=O)N2CCN(C(=O)COC(=O)Cc3ccc(Cl)cc3)CC2)c(C)c1`, the Potency result is “inactive”.

In the case of `COc1ccc(C2CC(c3ccc(F)cc3)n3nc(NC(=O)c4ccco4)nc3N2)cc1` (stereo not drawn), the Potency entry was “inactive”.

For `COc1ccc(-c2c(C)c3ccc(O)c(CN4CCC(C)CC4)c3oc2=O)cc1OC`, the Potency entry is “inactive”.

On to `CC(NC(=O)c1cc2c(=O)n3ccccc3nc2n(CC2CCCO2)c1=N)c1ccccc1` (stereo not drawn), for which the Potency entry was “inactive”.

Consider `Oc1c(C(c2ccccn2)N2CCC(Cc3ccccc3)CC2)cc(Cl)c2cccnc12` (stereo not drawn), for which the Potency result was “inactive”.

With `COc1cc(/C=C2/NC(=O)N(Cc3ccccc3F)C2=O)ccc1O`, the Potency entry was “inactive”.

Consider `O=C1C=C(c2c(O)ccc3ccccc23)c2ccccc2C1=O`, for which the Potency was 35.5 µM (active).

Turning to `Cc1ccc(CNC(=O)c2cc3c(=O)n4ccccc4nc3n(CC3CCCO3)c2=N)cc1` (stereo not drawn), the Potency result is “inactive”.

With `CC(=O)c1cccc(S(=O)(=O)N2CCC(C(=O)Nc3cccc(C(=O)NC4CC4)c3)CC2)c1`, the Potency result was “inactive”.

As for `COC(=O)c1scc(C)c1S(=O)(=O)Nc1ccc(C)cc1`, the Potency entry was “inactive”.

Take `C/C=C(\C)C(=O)OC1CC(C)(C)C[C@H]2C3=CC[C@@H]4[C@@]5(C)CCC(O[C@@H]6O[C@@H](C(=O)O)[C@@H](O)C(O[C@@H]7OC[C@H](O)[C@@H](O)[C@@H]7O[C@@H]7OC(CO)C(O)[C@@H](O)[C@@H]7O)C6O[C@@H]6OC(CO)C(O)C(O)C6O)[C@@](C)(CO)[C@@H]5CC[C@]4(C)[C@]3(C)CC(O)[C@@]12CO` (stereo partly drawn): the Potency is 31.6 µM (active).

For `O=C(O)C(c1ccccc1)N1C(=O)/C(=C\c2ccc(O)c(O)c2)SC1=S` (stereo not drawn), the Potency is 39.8 µM (active).

Turning to `O=C(O)c1cc2cccc(S(=O)(=O)N3CCCCC3)c2cc1O`, the Potency result was “inactive”.

`O=C(COC(=O)/C=C/c1ccc(S(=O)(=O)N2CCc3ccccc32)cc1)NC1CCS(=O)(=O)C1` (stereo not drawn): the Potency result was “inactive”.
